In the library only some 19% were active in any assay of this set; here they are far more common.
HT1080 IDH1KD tx = kills HT-1080 cells with IDH1 knockdown | Potency, µM (top dose mostly 46.1 µM), inactives show at the highest dose activity, negative = toxicity, most hits filed as cytotoxic | HT-1080 IDH1 knockdown viability, ATP luminescence, 48 h | hit rate 2% among 360,000;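 note: 0% = DMSO wells and -100% = cell-free medium wells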
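Cytotoxicity counter-line: IDH1KD HT-1080, 48 h, CellTiter-Glo. Curves classed by r2, magnitude and activity.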
KB-3-1 tox = KB-3-1 parental cell cytotoxicity; KB-3-1 viability, CellTiter-Glo ATP luminescence, 72 h; Potency, µM (titrated, usually from 46.1 µM), hits mostly cytotoxic; hit rate 1.4% among 400,000; AID 1347075; note: nearly all actives have a fitted effect of over 60% in size
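Parental KB-3-1 viability, qHTS format: 72 h compound exposure, 37 °C; CellTiter-Glo; media-only wells and DMSO plates as controls; concentration-effect fits on corrected data.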
DT40 TDP1 CPT = DT40-hTDP1 cell growth loss with CPT. chicken DT40 Tdp1-/-;hTDP1 cells + 20 nM CPT, ATP luminescence, 48 h. Potency, µM (titrated, usually from 46.2 µM), inactives show top-dose activity change, negative = growth inhibition, most hits filed as inhibitors. hit rate 12% among 420,000; note: nearly all actives have a fitted effect of over 55% in size
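Chicken DT40 Tdp1-/- cells complemented with human TDP1, 400 cells/well, exposed to compounds plus 20 nM camptothecin for at least 48 h at 37 C; viability read as ATP content by CellTiter-Glo luminescence.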
TDP1 cell noCPT = qHTS for Inhibitors of human tyrosyl-DNA phosphodiesterase 1 (TDP1): qHTS in cells in absence of CPT. DT40 Tdp1-/- hTDP1 cells, no CPT, ATP luminescence, 48 h. Potency, µM (doses to about 46.2 µM), for inactives: at the highest dose activity change, negative = growth inhibition, actives largely listed as inhibitors. hit rate 15% among 420,000. AID 686978, 2013; note: nearly all actives have a fitted effect of over 55% in size
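Compound effects on proliferation are scored in DT40 Tdp1-/-;hTDP1 cells in the absence of CPT. ATP levels (CellTiter-Glo luminescence) are recorded after a ≥48 hr, 37 °C incubation.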
KB-V1 cytotox = kills drug-selected multidrug resistant KB-V1 cells | KB-V1 MDR cells viability, CellTiter-Glo, 72 h | Potency, µM (series often up to 46.1 µM), hits mostly cytotoxic | hit rate 3.4% among 400,000 | AID 1347076; note: nearly all actives have a fitted effect of over 60% in size
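Following 72 h at 37 degrees C with compound, KB-V1 cell viability was read by CellTiter-Glo luminescence, medium being phenol-red-free DMEM plus 10% FBS; concentration-response parameters came from normalized, curve-fitted qHTS data.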
HT1080-NT tox = kills 2HG-producing HT-1080-NT fibrosarcoma cells; HT-1080-NT fibrosarcoma viability, CellTiter-Glo ATP luminescence, 48 h; Potency, µM (top dose mostly 46.1 µM), without a hit: top-dose activity, negative = less viability, hits mostly cytotoxic; hit rate 1.6% among 360,000; AID 686970;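 note: NT is the 2HG producing partner of a matched IDH1 knockdown line; 0% = DMSO-treated cells and -100% = media-only wells without cells; nearly all actives have a fitted effect of over 55% in size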
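Toxicity toward the 2HG-producing NT line was scored as %Activity, normalised to DMSO and no-cell wells, from CellTiter-Glo luminescence after 48 hours' treatment.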
* hit, by the source's call; i = inactive; u = inconclusive; x = not tested or not shown; ! = a repeat was not active. Calls come from the whole dose curve; as a rule, active = well fitted curve in the direction sought with a large enough effect; inconclusive = small, poorly fitted or top-dose-only effect, or another doubt; inactive = no such curve, though single readings can be large; an effect the other way counts as inactive or inconclusive. Unless noted, % is set by controls: 0 for no effect and ±100 for the full control effect; potency is the fitted concentration of half-maximal effect.

SMILES	HT1080 IDH1KD tx	KB-3-1 tox	DT40 TDP1 CPT	TDP1 cell noCPT	KB-V1 cytotox	HT1080-NT tox
CCc1cccc(C)c1NC(=S)N(CCN(C)C)C(C)c1ccco1 (stereo not drawn)	1%	i	18µM*	u	u	0%
Cn1ccc2c(-c3ccc4c(c3)OCCO4)cc3c(c21)C1CCC3O1 (stereo not drawn)	-3%	i	2%	-30%	i	0%
c1ccc(COc2ccc(OCCN3CCCCC3)cc2)cc1	-6%	i	u	-61%	u	1%
COc1cccc(C(=O)NCCS(=O)(=O)NCc2ccc3c(c2)OCO3)c1	-5%	i	-20%	-27%	18µM*	-12%
Cc1ccc(OCC(=O)N2CCN(c3nnc(-c4ccc(C)cc4)c4ccccc34)CC2)cc1	u	16µM*	16µM*	23µM*	2.6µM*	14µM*
Cc1cc(C)cc(N(C(=O)c2ccccn2)C(C(=O)NC2CCCCC2)c2ccncc2)c1 (stereo not drawn)	23%	i	15%	-8%	i	-1%
O=C(Nc1ccccc1N1CCCC1)c1ccc(Cl)c(S(=O)(=O)N2CCOCC2)c1	-1%	i	-26%	u	15µM*	0%
CCC(Cc1c(I)cc(I)c(N)c1I)C(=O)O (stereo not drawn)	-3%	i	4%	9µM*!	i	-27%
COc1ccccc1NC(=S)N1CCC(c2nc3cc(C)c(C)cc3[nH]2)CC1	-7%	i	u	u	i	4%
CCOC(=O)c1ccc(N2Cc3ccccc3C2=NC(=O)c2cccs2)cc1	-7%	i	18µM*	u	i	-3%
CCOc1cc(C#N)c(NC(=O)c2cccc(S(=O)(=O)N3CCOCC3)c2)cc1OCC	x	i	-3%	u	i	x
O=C(O[C@H]1[C@H](Cc2ccccc2)NS(=O)(=O)[C@H]2CC3C=C[C@]12O3)c1ccc(Br)cc1	x	i	u	u	u	x
C[C@@H](CO)NC(=O)c1[nH]cnc1C(=O)Nc1ccc(CNC(=O)OC(C)(C)C)cc1	-3%	i	23µM*	12µM*	u	3%
COCCOC(=O)C1=C(C)NC(=O)NC1c1cn(-c2ccccc2)nc1-c1ccccc1 (stereo not drawn)	x	i	0%	1%	i	x
COc1cccc(C(=O)N/N=C/c2ccc(Oc3ccc([N+](=O)[O-])cn3)c(OC)c2)c1	-21%	u	21µM*	u	i	-24%
OCCn1ccc(-c2ccccc2OCc2ccc(F)cc2)n1	3%	i	u	21µM*	i	-9%
N#CCCN1CCN(C(=S)c2ccc(-c3cc(Cl)ccc3Cl)o2)CC1	0%	i	-22%	u	6.5µM*	-11%
Cc1ccn2c(Nc3ccccc3C)c(-c3ccccc3)nc2c1	x	i	21µM*	u	i	x
COc1ccc(NS(=O)(=O)c2cc(NC(=O)c3ccco3)ccc2N2CCCCC2)cc1	u	21µM*	u	18µM*	i	-25%
O=C(CCCN1C(=O)/C(=C/c2ccccc2Cl)SC1=S)NNC(=O)c1ccncc1	-10%	u	u	u	i	-6%
COCCN(CC(=O)Nc1cccc(C)c1C)C(=O)/C=C/c1ccc2c(c1)OCCO2	8%	i	-18%	0%	i	1%
COc1ccc(Br)cc1C1C(C(=O)Nc2ccc(C)cc2C)=C(C)Nc2ncnn21 (stereo not drawn)	x	i	-8%	-25%	i	x
O=C1NC(=O)/C(=C/c2ccccc2Oc2ccc(Cl)cc2)S1	-20%	i	-9%	-29%	i	-1%
CCOc1ccc(-c2cc(C(=O)Nc3ccc4c(c3)OCCO4)c3ccccc3n2)cc1	u	18µM*	u	10µM*	u	u
CCCC(=O)Nc1ccc(C(=O)NCCc2ccc(F)cc2)cc1	30%	i	-24%	-18%	15µM*	17%
SMILES	HT1080 IDH1KD tx	KB-3-1 tox	DT40 TDP1 CPT	TDP1 cell noCPT	KB-V1 cytotox	HT1080-NT tox
C#CCN(C[C@H]1[C@H](OC(=O)NCc2ccccc2)[C@H](OC(=O)NCc2ccccc2)C[C@H]2C(=O)N(c3ccccc3)C(=O)[C@@H]12)S(=O)(=O)c1ccc(C)cc1	0%	i	-23%	-15%	i	0%
NNC(=O)c1n[nH]c2c1CC(C1CCCCC1)CC2 (stereo not drawn)	1%	i	5.2µM*	5.8µM*	i	-2%
COc1cccc(NC(=O)Nc2ccncc2)c1	-1%	i	-23%	-23%	i	6%
CC(C)C(=O)NC(c1ccc(Cl)cc1Cl)c1ccc2cccnc2c1O (stereo not drawn)	u	i	6.5µM*	5.2µM*	i	u
COc1ccc(CN2CCCC(CO)(Cc3ccc(F)cc3)C2)c(OC)c1OC (stereo not drawn)	-11%	i	15µM*	u	i	-10%
CC(C)=NNc1cnnc2ccc([N+](=O)[O-])cc12	-14%	i	13µM*	13µM*	i	-25%
O=C(Nc1ccc(Cl)cc1)c1cc(Br)ccc1OCC(=O)N1CCOCC1	5%	x	u	u	x	0%
C[C@H]1CN([C@@H](C)CO)C(=O)CCCn2cc(nn2)CO[C@@H]1CN(C)S(=O)(=O)c1ccc(C#N)cc1	8%	i	11%	-30%	i	-5%
O=C(O)CN1C(=O)NC2(CCCc3ccccc32)C1=O (stereo not drawn)	4%	i	16%	-13%	u	0%
CC(=O)c1c(C)[nH]c2ccc(OCC(O)CNCCc3ccccc3)cc12 (stereo not drawn)	x	u	u	16µM*	u	x

Bioassay records deposited in PubChem by National Center for Advancing Translational Sciences (NCATS).
